PubChem BioAssay (NCATS)
Inconclusive results are not listed. Activity calls are given as the source filed them. Unless noted, the call rests on the fitted dose curve; in most records, active means well fitted curve in the direction sought with a large enough effect; inconclusive means small, poorly fitted or top-dose-only effect, or another doubt; inactive means no such curve, though single readings can be large; an effect the other way counts as inactive or inconclusive.

Tests used:
[1] = molecular target: Lysosomal acid glucosylceramidase (Homo sapiens) (UniProt P04062); assay: Glucocerebrosidase-p2 (AID 348; in the data active means potency below about 10 µM; further: potency means the concentration at half of the fitted maximal effect); details: purified GBA, blue fluorogenic substrate, 40 min
Chain of Lysosomal acid glucosylceramidase (Homo sapiens) (P04062 whole entry, looked up): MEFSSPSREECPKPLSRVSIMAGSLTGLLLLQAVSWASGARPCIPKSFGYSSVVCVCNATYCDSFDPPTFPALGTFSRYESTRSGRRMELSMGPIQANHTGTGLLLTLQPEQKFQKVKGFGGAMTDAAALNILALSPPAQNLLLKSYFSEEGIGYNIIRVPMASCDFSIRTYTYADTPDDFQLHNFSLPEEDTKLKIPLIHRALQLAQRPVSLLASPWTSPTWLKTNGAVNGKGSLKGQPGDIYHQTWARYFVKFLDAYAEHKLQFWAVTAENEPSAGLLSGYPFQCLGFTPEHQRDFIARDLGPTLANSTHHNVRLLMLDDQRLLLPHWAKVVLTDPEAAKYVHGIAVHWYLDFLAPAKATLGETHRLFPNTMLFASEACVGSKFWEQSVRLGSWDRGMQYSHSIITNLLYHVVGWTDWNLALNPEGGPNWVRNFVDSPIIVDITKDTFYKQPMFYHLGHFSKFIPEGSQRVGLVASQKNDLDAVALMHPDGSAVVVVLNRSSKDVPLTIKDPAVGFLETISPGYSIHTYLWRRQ
How it was run: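 Compounds titrated from 0.6 nM upwards against 0.2 nM enzyme in pH 5.9 citric acid/KH2PO4, taurocholate, tween-20; blue fluorogenic substrate 80 uM, 40 min room temperature, stopped and read Ex 365/Em 440 for AC50.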

[2] = AP1 Signaling Pathway (AID 357; active means well fitted curve in either direction with a large enough effect, not every such curve was filed as active;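 further: ME-180 reporter cells stimulated with EGF at its EC50 level; on the % scale 0 is the no-effect control and ±100 the full control effect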); details: ME-180 AP-1-bla reporter, EGF-induced, beta-lactamase ratio, 5 h; at 7.69 µM (top of the series) unless noted
How it was run: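 AP-1-bla ME-180 cells, Opti-MEM + 0.5% dialyzed FBS, plated overnight 37 °C. Cpd titration + EC50 EGF, 5 h 37 °C. CCF4 2.5 h RT; ex 405, em 460/530 ratio → %activity, AC50.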

[3] = molecular target: Cytochrome P450 1A2 (Homo sapiens) (UniProt P05177); assay: p450-cyp1a2 (AID 410; calls by dose curve; further: potency means the concentration at half of the fitted maximal effect;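 on activity change, negative = inhibition: -100% = full effect of reference inhibitor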); details: recombinant CYP1A2, luciferin-ME demethylation, luminescence; series mostly up to 57 µM
Chain of Cytochrome P450 1A2 (Homo sapiens) (P05177 whole entry, looked up): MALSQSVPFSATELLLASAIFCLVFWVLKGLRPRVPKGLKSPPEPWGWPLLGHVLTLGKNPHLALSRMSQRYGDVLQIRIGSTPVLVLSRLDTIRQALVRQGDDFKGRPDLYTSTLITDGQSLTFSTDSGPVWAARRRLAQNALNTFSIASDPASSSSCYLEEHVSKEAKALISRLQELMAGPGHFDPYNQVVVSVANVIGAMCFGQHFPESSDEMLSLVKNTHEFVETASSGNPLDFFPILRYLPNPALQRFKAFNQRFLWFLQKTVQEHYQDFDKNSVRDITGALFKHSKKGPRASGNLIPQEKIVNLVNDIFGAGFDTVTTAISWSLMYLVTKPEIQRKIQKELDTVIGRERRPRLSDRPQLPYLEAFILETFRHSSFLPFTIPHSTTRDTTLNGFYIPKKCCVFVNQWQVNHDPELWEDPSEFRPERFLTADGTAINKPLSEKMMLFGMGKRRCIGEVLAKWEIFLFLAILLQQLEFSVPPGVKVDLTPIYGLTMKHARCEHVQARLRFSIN
How it was run: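 Inhibition was calculated relative to 57 uM furafylline (full inhibition). The reaction used human CYP1A2 at 20nM with Luciferin-ME at its Km, 100uM, driven by an NADPH-regenerating system for 60 min at room temperature.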

[4] = NFAT Signaling Pathway (AID 444; active means well fitted curve in either direction with a large enough effect, not every such curve was filed as active;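 further: carbachol stimulus at about its EC50 of 1 µM final; on the % scale 0 is the no-effect control and ±100 the full control effect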); details: Jurkat NFAT-bla M1, carbachol, beta-lactamase ratio, 5 h; at 7.69 µM (top of the series) unless noted
How it was run: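 Read-out: CCF4 FRET ratio (460 nm/530 nm) after 1 h RT dye loading, used for %activity and AC50 from titration series. Cells: Jurkat NFAT-β-lactamase/M1 line, treated with compound plus 1 uM carbachol for 5 h, 37 °C.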

[5] = Stat Signaling Pathway (AID 446; active means well fitted curve in either direction with a large enough effect, not every such curve was filed as active;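 further: ME-180 cervical cancer cells given 40 pM IL-6 alongside compound; SIE-controlled beta-lactamase reporter measured as 460/530 nm FRET emission ratio; on the % scale 0 is the no-effect control and ±100 the full control effect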); details: ME-180 (cervical carcinoma) SIE beta-lactamase reporter, IL-6 stimulated, 5 h; at 7.69 µM (top of the series) unless noted
How it was run: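 IL-6/STAT signaling read in ME-180 cells via an SIE beta-lactamase reporter. Stimulus was 40 pM IL-6 (its AC50) for 5 hrs, so both activation and inhibition register.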

[6] = molecular target: Glucocorticoid receptor (Homo sapiens) (UniProt P04150); assay: GR-GFP Redistribution (AID 450;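 active means compounds whose dose series gives a full or clear partial fitted curve of increased nuclear translocation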; further: potency means the concentration at half of the fitted maximal effect); details: U2OS GR-GFP nuclear translocation, laser cytometry, 2 h
Chain of Glucocorticoid receptor (Homo sapiens) (P04150 whole entry, looked up, the tested form may be a part): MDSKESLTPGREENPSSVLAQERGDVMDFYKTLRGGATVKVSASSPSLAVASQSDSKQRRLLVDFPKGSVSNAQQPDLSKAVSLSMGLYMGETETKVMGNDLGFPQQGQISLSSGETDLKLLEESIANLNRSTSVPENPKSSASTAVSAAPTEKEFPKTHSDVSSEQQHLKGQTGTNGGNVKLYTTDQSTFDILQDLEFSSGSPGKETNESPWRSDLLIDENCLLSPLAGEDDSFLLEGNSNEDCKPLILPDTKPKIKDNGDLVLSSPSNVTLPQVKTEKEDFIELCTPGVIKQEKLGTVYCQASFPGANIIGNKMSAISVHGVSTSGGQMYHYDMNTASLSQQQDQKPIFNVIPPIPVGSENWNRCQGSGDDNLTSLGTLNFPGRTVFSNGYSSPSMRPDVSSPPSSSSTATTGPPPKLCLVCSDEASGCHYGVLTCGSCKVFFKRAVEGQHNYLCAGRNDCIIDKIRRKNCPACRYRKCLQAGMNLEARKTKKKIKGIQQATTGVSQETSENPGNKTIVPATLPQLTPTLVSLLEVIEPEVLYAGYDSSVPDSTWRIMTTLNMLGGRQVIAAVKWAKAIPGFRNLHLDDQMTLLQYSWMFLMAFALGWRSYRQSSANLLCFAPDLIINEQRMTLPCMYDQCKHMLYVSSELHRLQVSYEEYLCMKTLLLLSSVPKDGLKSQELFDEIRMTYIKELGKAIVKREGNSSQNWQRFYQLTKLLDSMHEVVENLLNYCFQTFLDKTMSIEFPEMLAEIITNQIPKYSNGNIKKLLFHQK

[7] = molecular target: Glucocorticoid receptor (Homo sapiens) (UniProt P04150); assay: GR-EFC Redistribution (AID 451; calls by dose curve; further: potency means the concentration at half of the fitted maximal effect); details: CHO-K1 GR-EFC translocation, beta-gal luminescence, 2 h
How it was run: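 Translocation of GR-ED fusion to nuclear EA restores b-gal, read by luminescence after 1 h room-temperature detection. Engineered CHO-K1 biosensor cells, 1,000/well, exposed 2 h at 37 C to titrations up to 46 uM final.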

[8] = molecular target: Mitogen-activated protein kinase 10 (Mus musculus) (UniProt Q61831); assay: JNK3 AlphaScreen Assay (AID 530; active means well fitted curve in either direction with a large enough effect, not every such curve was filed as active;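 further: kinase came from lysate of stimulated human HepG2 cells; signal reports phosphorylation of biotinylated GST-cJun 1-79 at Ser73 with 10 µM ATP; on the % scale 0 is the no-effect control and ±100 the full control effect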); details: JNK3 lysate, c-Jun phosphorylation; series mostly up to 57.1 µM
How it was run: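 Room-temperature AlphaScreen kinase assay; pre-activated HepG2 lysate as JNK3 source, biotin-GST-cJun(1-79) substrate, 10 uM ATP, compound 15 min preincubation.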

[9] = molecular target: Cytochrome P450 3A4 (Homo sapiens) (UniProt P08684); assay: qHTS Assay for Activators of Cytochrome P450 3A4 (AID 885); details: recombinant CYP3A4, Luciferin-PPXE luminescence, 60 min; series mostly up to 57.1 µM; further: nearly all actives have a fitted effect of over 65% in size
Chain of Cytochrome P450 3A4 (Homo sapiens) (P08684 whole entry, looked up): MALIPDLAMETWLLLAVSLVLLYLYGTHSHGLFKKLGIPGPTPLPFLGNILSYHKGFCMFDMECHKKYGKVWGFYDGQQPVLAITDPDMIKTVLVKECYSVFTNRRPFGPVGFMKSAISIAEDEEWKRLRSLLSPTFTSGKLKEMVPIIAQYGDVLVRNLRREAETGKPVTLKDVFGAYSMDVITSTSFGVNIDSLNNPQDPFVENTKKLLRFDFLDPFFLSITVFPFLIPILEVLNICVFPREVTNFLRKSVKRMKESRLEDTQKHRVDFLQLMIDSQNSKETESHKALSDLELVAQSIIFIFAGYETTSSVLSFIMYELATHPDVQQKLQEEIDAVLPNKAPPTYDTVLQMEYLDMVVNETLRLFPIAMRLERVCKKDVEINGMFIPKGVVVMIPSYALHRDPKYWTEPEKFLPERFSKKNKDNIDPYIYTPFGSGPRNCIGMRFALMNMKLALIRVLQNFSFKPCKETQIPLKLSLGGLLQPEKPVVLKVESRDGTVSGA
How it was run: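 Quantitative HTS format: compounds preincubated with 20nM human CYP3A4 and Luciferin-PPXE substrate at KM, reaction started by NADPH regeneration, stopped after 60 min, luciferase luminescence read 20 min later.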

[10] = Primary qHTS for small molecule stabilizers of the endoplasmic reticulum resident proteome: Secreted ER Calcium Modulated Protein (SERCaMP) assay (AID 1508630); details: SH-SY5Y GLuc-SERCaMP (Gaussia luciferase released on ER calcium loss) secretion, thapsigargin, luminescence; series mostly up to 38.4 µM; further: on the % scale 0 is the no-effect control and ±100 the full control effect
How it was run: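 GLuc-SERCaMP-expressing SH-SY5Y cells, pretreated 16 h with compound, are challenged with thapsigargin to empty ER calcium stores; after 4 h, coelenterazine is added directly to the medium and luminescence is imaged.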

[11] = molecular target: Rap guanine nucleotide exchange factor 3 (Homo sapiens) (UniProt O95398); assay: Confirmatory qHTS for agonist of cAMP-regulated guanine nucleotide exchange factor 3 (EPAC1) (AID 1645881); details: EPAC1 Rap1B BODIPY-GDP exchange fluorescence; series mostly up to 154 µM; further: nearly all actives have a fitted effect of over 75% in size; further: potency means the concentration at half of the fitted maximal effect;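 on activation: EPAC1 catalysed release of BODIPY-GDP from Rap1B seen as fluorescence loss; 100% = effect of cAMP agonist control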
Chain of Rap guanine nucleotide exchange factor 3 (Homo sapiens) (O95398 whole entry, looked up): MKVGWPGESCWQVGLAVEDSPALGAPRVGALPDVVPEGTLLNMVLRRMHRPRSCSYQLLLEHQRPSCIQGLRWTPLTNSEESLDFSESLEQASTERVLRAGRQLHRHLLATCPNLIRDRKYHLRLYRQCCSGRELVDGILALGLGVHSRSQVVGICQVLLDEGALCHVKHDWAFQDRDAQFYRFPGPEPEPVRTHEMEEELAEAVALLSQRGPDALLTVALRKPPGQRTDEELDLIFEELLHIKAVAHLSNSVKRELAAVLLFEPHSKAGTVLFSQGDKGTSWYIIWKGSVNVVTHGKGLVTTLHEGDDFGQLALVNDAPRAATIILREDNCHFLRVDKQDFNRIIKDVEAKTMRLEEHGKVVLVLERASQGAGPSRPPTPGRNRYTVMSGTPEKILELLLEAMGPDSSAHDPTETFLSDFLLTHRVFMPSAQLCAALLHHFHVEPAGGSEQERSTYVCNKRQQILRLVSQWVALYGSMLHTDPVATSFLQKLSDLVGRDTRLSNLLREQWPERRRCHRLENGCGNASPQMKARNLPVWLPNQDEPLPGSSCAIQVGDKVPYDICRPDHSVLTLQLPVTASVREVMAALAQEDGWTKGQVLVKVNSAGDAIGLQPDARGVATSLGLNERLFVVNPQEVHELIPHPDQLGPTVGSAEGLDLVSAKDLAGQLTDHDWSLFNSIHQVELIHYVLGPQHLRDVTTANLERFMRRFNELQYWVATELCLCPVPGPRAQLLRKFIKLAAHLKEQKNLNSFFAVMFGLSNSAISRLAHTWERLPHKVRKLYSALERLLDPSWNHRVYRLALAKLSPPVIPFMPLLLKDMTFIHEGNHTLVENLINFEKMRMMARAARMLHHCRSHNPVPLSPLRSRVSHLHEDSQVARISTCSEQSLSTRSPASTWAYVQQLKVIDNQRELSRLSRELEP

[12] = molecular target: Rap guanine nucleotide exchange factor 4 (Homo sapiens) (UniProt Q8WZA2); assay: Confirmatory qHTS for agonist of cAMP-regulated guanine nucleotide exchange factor 4 (EPAC2) (AID 1645884); details: EPAC2 GEF activity, Rap1B-BODIPY-GDP fluorescence; series mostly up to 154 µM;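 further: nucleotide exchange releases bodipy-GDP from Rap1 and this lowers its fluorescence; nearly all actives have a fitted effect of over 65% in size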; further: potency means the concentration at half of the fitted maximal effect
Chain of Rap guanine nucleotide exchange factor 4 (Homo sapiens) (Q8WZA2 whole entry, looked up): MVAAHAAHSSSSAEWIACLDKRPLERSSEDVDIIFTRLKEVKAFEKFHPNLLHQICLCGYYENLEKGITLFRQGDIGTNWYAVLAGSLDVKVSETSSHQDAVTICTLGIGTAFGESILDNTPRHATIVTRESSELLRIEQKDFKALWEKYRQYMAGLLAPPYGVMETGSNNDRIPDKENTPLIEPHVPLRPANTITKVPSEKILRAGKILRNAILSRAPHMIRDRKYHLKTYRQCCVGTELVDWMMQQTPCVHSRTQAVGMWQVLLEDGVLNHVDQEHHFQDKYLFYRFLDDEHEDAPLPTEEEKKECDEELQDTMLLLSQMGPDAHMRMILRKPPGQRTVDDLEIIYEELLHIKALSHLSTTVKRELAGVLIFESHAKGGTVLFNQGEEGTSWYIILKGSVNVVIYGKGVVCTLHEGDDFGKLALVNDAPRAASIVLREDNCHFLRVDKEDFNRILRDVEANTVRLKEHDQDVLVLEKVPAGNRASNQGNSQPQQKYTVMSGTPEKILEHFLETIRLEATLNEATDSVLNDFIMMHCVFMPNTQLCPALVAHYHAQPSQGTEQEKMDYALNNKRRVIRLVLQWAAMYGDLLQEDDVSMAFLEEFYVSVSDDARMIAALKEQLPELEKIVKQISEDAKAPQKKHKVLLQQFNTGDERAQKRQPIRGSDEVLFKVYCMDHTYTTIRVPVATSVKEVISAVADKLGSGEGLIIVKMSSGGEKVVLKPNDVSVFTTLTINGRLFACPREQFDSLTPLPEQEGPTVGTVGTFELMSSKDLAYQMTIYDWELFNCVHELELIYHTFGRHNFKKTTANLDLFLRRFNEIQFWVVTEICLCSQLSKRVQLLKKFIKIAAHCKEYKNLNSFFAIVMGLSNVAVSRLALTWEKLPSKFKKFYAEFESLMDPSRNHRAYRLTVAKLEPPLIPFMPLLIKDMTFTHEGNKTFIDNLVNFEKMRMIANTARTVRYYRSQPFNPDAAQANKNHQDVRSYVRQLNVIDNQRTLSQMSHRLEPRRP

[13] = molecular target: 3',5'-cyclic-AMP phosphodiesterase 4B (Homo sapiens) (UniProt Q07343); assay: qHTS Assay for Inhibitors of PDE-IV (AID 607; active means well fitted activation curve with a large enough effect in the main read-out, with a control signal flat, not every such curve was filed as active; further: % of control where 0% means no effect); details: HEK293 ACTOne CNG channel cells, membrane potential fluorescence; series mostly up to 22.9 µM
How it was run: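 Live HEK293 cells with a modified cyclic nucleotide-gated (CNG) channel report intracellular cAMP via membrane-potential dye fluorescence (ex 535/em 590 nm). Endogenous PDE-IV was targeted. Compounds were tested at up to 22.9 uM final; RO 20-1724 100 uM served as control.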

[14] = molecular target: Cytochrome P450 3A4 (Homo sapiens) (UniProt P08684); assay: qHTS Assay for Inhibitors and Substrates of Cytochrome P450 3A4 (AID 884); details: recombinant CYP3A4, Luciferin-PPXE luminescence; series mostly up to 57.1 µM; further: potency means the concentration at half of the fitted maximal effect; nearly all actives have a fitted effect of over 50% in size
How it was run: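 20 nM human CYP3A4 with 25 uM Luciferin-PPXE (at KM) in 200 mM KPO4, preincubated 10 min with compound; NADPH regeneration started a 60 min RT reaction. Luciferin detected by luminescence, normalized to 57 uM ketoconazole as full inhibition.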

[15] = molecular target: Rap guanine nucleotide exchange factor 4 (Homo sapiens) (UniProt Q8WZA2); assay: Confirmatory qHTS for antagonist of cAMP-regulated guanine nucleotide exchange factor 4 (EPAC2) (AID 1645885); details: EPAC2 Rap1B-BODIPY-GDP exchange fluorescence, biochemical; series mostly up to 114 µM; further: nearly all actives have a fitted effect of over 25% in size; further: potency means the concentration at half of the fitted maximal effect
[16] = molecular target: Dual specificity protein kinase CLK4 (Homo sapiens) (UniProt Q9HAZ1); assay: qHTS Assay for Inhibitors of CDC-like Kinase 4 (ADP-FP Assay) (AID 1795); details: Transcreener ADP fluorescence polarization; series mostly up to 50 µM;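 further: recombinant human CLK4 phosphorylating RS repeat peptide at 1 µM ATP; on the % scale 0 is the no-effect control and ±100 the full control effect; nearly all actives have a fitted effect of over 60% in size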
Chain of Dual specificity protein kinase CLK4 (Homo sapiens) (Q9HAZ1 whole entry, looked up): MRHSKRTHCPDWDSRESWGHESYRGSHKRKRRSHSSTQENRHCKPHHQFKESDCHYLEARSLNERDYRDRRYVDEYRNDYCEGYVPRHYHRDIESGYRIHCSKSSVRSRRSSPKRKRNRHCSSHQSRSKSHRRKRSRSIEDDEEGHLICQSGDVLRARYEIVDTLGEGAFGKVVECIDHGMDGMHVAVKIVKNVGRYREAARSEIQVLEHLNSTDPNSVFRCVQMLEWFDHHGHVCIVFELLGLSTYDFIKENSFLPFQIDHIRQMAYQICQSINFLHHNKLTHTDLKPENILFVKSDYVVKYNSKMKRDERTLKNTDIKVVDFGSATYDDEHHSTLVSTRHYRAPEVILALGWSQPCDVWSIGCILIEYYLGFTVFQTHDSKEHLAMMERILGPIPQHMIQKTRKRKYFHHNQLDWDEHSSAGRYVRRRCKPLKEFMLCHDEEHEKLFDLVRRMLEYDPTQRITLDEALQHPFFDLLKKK
How it was run: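 Clk4 6.25 nM; RS peptide 100 uM; ATP 1 uM; 25 mM Tris pH 7.5, 10 mM MgCl2; 1 h reaction. ADP detected via antibody/orange tracer FP displacement; TG003 positive control.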

[17] = molecular target: Ubiquitin carboxyl-terminal hydrolase 1 (Homo sapiens) (UniProt O94782); assay: Inhibitors of USP1/UAF1: Pilot qHTS (AID 504865); details: purified USP1/UAF1, Ub-rhodamine cleavage fluorescence; series mostly up to 54.9 µM; further: nearly all actives have a fitted effect of over 35% in size; further: potency means the concentration at half of the fitted maximal effect
How it was run: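 In 50mM HEPES pH 7.8 containing 0.5mM EDTA, 1mM TCEP, 0.1 mg/ml BSA and 0.01% Tween-20, 1nM USP1/UAF1 is exposed to compound for 15 min, then Ub-Rho (150nM final) is added and fluorescence is read over time.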

[18] = molecular target: Dual specificity protein kinase CLK4 (Homo sapiens) (UniProt Q9HAZ1); assay: qHTS Assay for Inhibitors of CDC-like Kinase 4 (Kinase-Glo Assay) (AID 1770); details: recombinant Clk4, Kinase-Glo ATP depletion luminescence; series mostly up to 66.7 µM; further: nearly all actives have a fitted effect of over 65% in size; further: potency means the concentration at half of the fitted maximal effect
How it was run: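 Substrate mix (RS peptide 100 uM, ATP 1 uM) dispensed, compound pinned in, then Clk4 added to 25 nM final. Incubated 4.5 h at RT; Kinase-Glo reagent added, luminescence read after 5 min.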

[19] = molecular target: Rap guanine nucleotide exchange factor 3 (Homo sapiens) (UniProt O95398); assay: Confirmatory qHTS for antagonist of cAMP-regulated guanine nucleotide exchange factor 3 (EPAC1) (AID 1645880); details: EPAC1 Rap1B-BODIPY-GDP exchange, fluorescence; series mostly up to 115 µM;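 further: plate controls were DMSO only for no effect and full effect of the ATA control for full effect; nearly all actives have a fitted effect of over 55% in size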
How it was run: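 Nucleotide exchange uses 100 nM EPAC1, 250 nM RAP1B-BODIPY-GDP and 50 uM GDP, with compounds in a concentration-titration series. After 5 min at room temperature, fluorescence (480 nm ex/540 nm em) is read every 5 min for 30 min. Data are normalized to control ATA and DMSO.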

O=c1c(-c2ccc(F)c(F)c2)nc2cncnc2n1Cc1ccccc1Cl
inactive: Potency [1] > 11.4 µM | activity change, negative = inhibition [2] 4.57% | activity change, negative = inhibition [4] -7.38% | activity, negative = inhibition [5] 9.03% | Potency [6] > 9.22 µM | Potency [7] > 46 µM | Potency [8] | Potency [9] | outcome [10] | Potency [11] | Potency [12]
active: Potency [3] 5.01 µM

COCCn1c(=O)c(-c2cc(F)cc(F)c2)nc2cnc(Nc3cccc(OC)c3)nc21
inactive: Potency [1] > 11.4 µM | activity change, negative = inhibition [2] -16% | activity change, negative = inhibition [4] -16.5% | activity, negative = inhibition [5] -3.85% | Potency [6] > 9.22 µM | Potency [7] > 46 µM | Potency [8] | Potency [13] | Potency [9] | outcome [10] | Potency [11] | Potency [15]
active: Potency [3] 2.51 µM | Potency [14] 7.94 µM

COc1ccc(C(=O)N2CCC3(CC2)CN(c2cccc(-c4ccccc4)c2)C3)cc1
inactive: Potency [1] > 11.4 µM | activity change, negative = inhibition [2] -18.9% | activity, negative = inhibition [5] -19.1% | Potency [7] > 46 µM | Potency [13] | outcome [10] | Potency [11] | Potency [12] | Potency [15]

COc1cccc(Nc2ncc3nc(-c4cccs4)c(=O)n(-c4ccccc4)c3n2)c1
inactive: Potency [1] > 11.4 µM | activity change, negative = inhibition [2] -24.2% | activity change, negative = inhibition [4] -15.6% | activity, negative = inhibition [5] 3.1% | Potency [7] > 46 µM | Potency [8] | Potency [13] | Potency [9] | Potency [16] | outcome [10] | Potency [15]
active: Potency [3] 3.16 µM | Potency [17] 35.5 µM | Potency [11] 70.6 µM

N#CCCn1c(=O)c(-c2ccc(Cl)cc2)nc2cnc(Nc3ccccc3)nc21
active: Potency [12] 79.3 µM
inactive: Potency [1] > 11.4 µM | activity change, negative = inhibition [2] -28% | activity, negative = inhibition [5] -24.6% | Potency [6] > 9.22 µM | Potency [7] > 46 µM | Potency [8] | Potency [13] | Potency [18] | Potency [16] | Potency [17] | outcome [10] | Potency [15]

Cc1ccccc1-c1nc(N(C)Cc2ccco2)c2ccccc2n1
active: Potency [3] 1.58 µM | Potency [18] 20 µM | Potency [17] 28.2 µM | Potency [15] 35 µM
inactive: Potency [1] > 11.4 µM | activity change, negative = inhibition [2] 13.9% | activity change, negative = inhibition [4] -24% | activity, negative = inhibition [5] -5.08% | Potency [6] > 46 µM | Potency [7] > 46 µM | Potency [8] | Potency [9] | Potency [16] | outcome [10] | Potency [11] | Potency [12]

COc1cc(/C=C\c2ccc(OC)cc2OC)cc(OC)c1
active: Potency [3] 0.794 µM
inactive: Potency [6] > 46 µM | Potency [7] > 46 µM | Potency [13] | Potency [9] | outcome [10] | Potency [11] | Potency [12]

O=c1c(-c2cc(F)cc(F)c2)nc2cnc(N3CCOCC3)nc2n1-c1ccccc1
inactive: Potency [1] > 11.4 µM | Potency [6] > 9.22 µM | Potency [7] > 46 µM | Potency [8] | Potency [13] | outcome [10] | Potency [15]
active: Potency [3] 5.01 µM

COc1ccc2[nH]cc(CCNc3nc(-c4cccc(C#N)c4)nc4ccccc34)c2c1
active: Potency [18] 22.4 µM
inactive: Potency [6] > 46 µM | Potency [7] > 46 µM | Potency [8] | Potency [13] | Potency [16] | Potency [17] | outcome [10] | Potency [11] | Potency [12] | Potency [15]

CCCCCc1c2c(cc(O)c1C(=O)O)OC(=O)c1cc(C(=O)CCCC)c(OC)cc1O2
inactive: outcome [10] | Potency [11] | Potency [12]

COc1ccc(CNc2ccnc(-c3cccc(C#N)c3)n2)c(OC)c1
inactive: Potency [6] > 46 µM | Potency [7] > 46 µM | Potency [8] | Potency [9] | Potency [17] | outcome [10] | Potency [11] | Potency [12]
active: Potency [3] 2.51 µM | Potency [14] 2 µM | Potency [18] 15.8 µM

c1csc(CNc2ccnc(-c3ccc4c(c3)OCO4)n2)c1
inactive: activity change, negative = inhibition [4] 11.2% | activity, negative = inhibition [5] -12.2% | Potency [6] > 46 µM | Potency [7] > 46 µM | Potency [8] | Potency [9] | Potency [17] | outcome [10] | Potency [19] | Potency [15]
active: Potency [3] 0.316 µM

COCCn1c(=O)c(-c2ccc(OC)cc2)nc2cnc(Nc3cccc(OC)c3)nc21
inactive: Potency [1] > 11.4 µM | activity change, negative = inhibition [2] -2.99% | activity change, negative = inhibition [4] -5.57% | activity, negative = inhibition [5] 3.6% | Potency [6] > 9.22 µM | Potency [7] > 46 µM | Potency [13] | Potency [9] | outcome [10] | Potency [15]
active: Potency [3] 10 µM | Potency [11] 70.6 µM | Potency [12] 70.6 µM

COc1ccc(C(=O)N2CCC3(CCN(Cc4cc(C(F)(F)F)cc(C(F)(F)F)c4)CC3)CC2)cc1
active: Potency [15] 35 µM
inactive: Potency [1] > 11.4 µM | activity change, negative = inhibition [2] 7.47% | Potency [3] | activity change, negative = inhibition [4] 19.2% | activity, negative = inhibition [5] -6.24% | Potency [7] > 46 µM | Potency [8] | Potency [13] | Potency [9] | outcome [10] | Potency [11] | Potency [12]
